This note sets out measurements from PubChem BioAssay (Tox21).

A short description of assay [1]: Human pregnane X receptor (PXR) small molecule agonists, qHTS cell viability counter screen (AID 1346977). Also: nearly all actives have a fitted effect of over 50% in size. In a few lines: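 Tox21 qHTS format; PXR-Luc HepG2, 2,000/well, charcoal-stripped FBS 5%. Cpd exposure 24hr. Read: CellTiter-Fluor fluorescence, multiplexed with luciferase.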
Background: In qHTS, concentration-response curves come from the screen itself.

Assay [2] in a line: Caspase-3/7 induction in HepG2 cells by small molecules, qHTS assay (AID 1346978). Also: nearly all actives have a fitted effect of over 15% in size. In a few lines: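 Caspase-3/7 induction was measured by Caspase-Glo 3/7 luminescence (30 min, room temperature) after a 17 hr compound exposure of wild-type HepG2 cells seeded at 2,000 per well and pre-incubated 5 hr.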
The nature of assay [3]: Caspase-3/7 induction in CHO-K1 cells by small molecules, qHTS cell viability counter screen (AID 1346979). Also: nearly all actives have a fitted effect of over 35% in size. Put shortly:
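CellTiter-Fluor viability check, qHTS format: wild-type CHO-K1, 16hr compound treatment, 1hr reagent incubation, fluorescence read.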

The nature of assay [4]: Caspase-3/7 induction in HepG2 cells by small molecules, qHTS cell viability counter screen (AID 1346981). Also: series mostly up to about 92 µM; nearly all actives have a fitted effect of over 30% in size. Put shortly: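 Multiplexed with the caspase-3/7 assay: HepG2 cells, 16 hr compound treatment, CellTiter-Fluor viability detection by fluorescence.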
In assay [5] the target is Nuclear receptor subfamily 1 group I member 2 (Homo sapiens) (UniProt O75469). The experiment in a line: Human pregnane X receptor (PXR) small molecule agonists, qHTS assay (AID 1346982). Also: nearly all actives have a fitted effect of over 35% in size. Also: potency is read from the fitted curve at half-maximal effect. Put shortly: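 We seeded PXR-Luc HepG2 cells in assay medium containing 5% charcoal-stripped FBS, added compounds 5 hr later, incubated 24 hr, and read luminescence with ONE-Glo reagent.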

Assay [6] has as its target Acetylcholinesterase (Homo sapiens) (UniProt P22303). Briefly: Acetylcholinesterase (AChE) small molecule antagonists: colormetric cell-based qHTS assay (AID 1347395; calls by dose curve; also: nearly all actives have a fitted effect of over 30% in size). Put shortly: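 AChE inhibition read colorimetrically via DTNB–thiocholine in SH-SY5Y cells. Compound 30 min, substrate 90 min, both 37 C.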
Assay [7] has the same target. The experiment in a line: Acetylcholinesterase (AChE) small molecule antagonists: enzyme-based qHTS assay (AID 1347397; calls by dose curve; also: nearly all actives have a fitted effect of over 55% in size). The conditions noted are these: Potency: AChE enzyme activity inhibition; outcome: AChE enzyme activity inhibition. Put shortly: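 rhAChE 50 mU/mL (dispensed) + cpd or DMSO, 30 min RT; add DTNB/acetylthiocholine cocktail, 10 min RT; colorimetric thiocholine readout. qHTS, 1536-well format.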

The target is the same in assay [8]. Briefly: Acetylcholinesterase (AChE) small molecule antagonists: fluorescence cell-based qHTS assay (AID 1347398; calls by dose curve; also: nearly all actives have a fitted effect of over 50% in size). The conditions noted are these: Potency: AChE activity; outcome: AChE activity. In a few lines: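 Read-out is Thiolite Green fluorescence at Ex/Em = 490/520 nm, formed by reaction with thiocholine released when cellular AChE in SH-SY5Y cells hydrolyzes acetylthiocholine. Compounds were preincubated 30 min at 37 C before substrate.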

Assay [9] has the same target. The experiment in a line: Acetylcholinesterase (AChE) small molecule antagonists: enzyme-based qHTS assay with human liver microsomes (AID 1347399; calls by dose curve; also: nearly all actives have a fitted effect of over 60% in size). The conditions noted are these: Potency: qHTS inhibition; outcome: qHTS inhibition. Put shortly:
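Recombinant human AChE (50 mU/mL in the enzyme mix) and human liver microsomes (0.25 mg/mL final) were preincubated with compound and NADPH (0.25 mg/mL final) for 30 min at 37 C. Acetylthiocholine/DTNB was then added; thiocholine was read colorimetrically after 10 min at room temperature.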

In assay [10] the target is Cytochrome P450 2C19 (Homo sapiens) (UniProt P33261). The experiment in a line: Cytochrome P450 Family 2 Subfamily C Member 19 (CYP2C19) small molecule antagonists: luciferase reporter qHTS assay (AID 1671197). Also: nearly all actives have a fitted effect of over 65% in size. Also: potency is read from the fitted curve at half-maximal effect. As to activity change, negative = inhibition: series mostly up to about 120 µM. Put shortly:
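Enzyme-substrate mix with proluciferin substrate (P450-Glo CYP2C19 system) preincubated with compounds 10 min at room temperature; NADPH regeneration solution added, 37C for 1 h; detection reagent stops reaction, luminescence read after 20 min. Ketoconazole positive control.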

For assay [11], the target named is Cytochrome P450 2C9 (Homo sapiens) (UniProt P11712). The experiment in a line: Cytochrome P450 Family 2 Subfamily C Member 9 (CYP2C9) small molecule antagonists: luciferase reporter qHTS assay (AID 1671198). Also: series mostly up to about 120 µM; nearly all actives have a fitted effect of over 50% in size. In a few lines: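 Enzyme-substrate mix preincubated with compound 10 min at room temperature; reaction started with NADPH regeneration solution, 1 h 37C. Luminescent luciferin product read after 20 min detection reagent.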
(In general: A reporter such as luciferase makes a cellular process visible.)

Assay [12] concerns the target Cytochrome P450 1A2 (Homo sapiens) (UniProt P05177). Briefly: Cytochrome P450 Family 1 Subfamily A Member 2 (CYP1A2) small molecule antagonists: luciferase reporter qHTS assay (AID 1671199). Also: nearly all actives have a fitted effect of over 50% in size. Also: potency is read from the fitted curve at half-maximal effect. As to activity change, negative = inhibition: series mostly up to about 120 µM. In a few lines:
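CYP1A2 turnover of a luminogenic substrate was quantified after 1 h with NADPH regeneration at room temperature. Furafylline served as positive control.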

In assay [13] the target is Voltage-gated inwardly rectifying potassium channel KCNH2 (Homo sapiens) (UniProt Q12809). The experiment in a line: Human Ether-a-go-go-Related Gene (hERG) channel small molecule antagonists: fluorescence cell-based qHTS assay (AID 1671200). In a few lines: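 Kinetic two-minute fluorescence traces, sampled at 1 s, were collected following thallium stimulus of U2OS cells (1000 per well) that had been cultured overnight at 37 C and loaded with FluxOR II.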
A general note: The hERG channel carries a current that helps repolarise heart muscle cells.

In assay [14] the target is Cytochrome P450 3A4 (Homo sapiens) (UniProt P08684). The experiment in a line: Cytochrome P450 Family 3 Subfamily A Member 4 (CYP3A4) small molecule antagonists: luciferase reporter qHTS assay (AID 1671201). In a few lines:
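Proluciferin-to-luciferin conversion by CYP3A4, NADPH-regenerated, 1 h RT; luminescence read as RLU. Ketoconazole as control.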

The nature of assay [15]: Caspase-3/7 induction in CHO-K1 cells by small molecules, qHTS assay (AID 1346980). Also: nearly all actives have a fitted effect of over 15% in size. Put shortly:
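Luminescent Caspase-Glo 3/7 read (30min, room temperature) quantified apoptosis induction. Cells were wild-type CHO-K1, treated with compound for 17hr at 37 C and 5% CO2.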

For assay [16], the target named is Nuclear receptor subfamily 1 group I member 2 (Rattus norvegicus) (UniProt Q9R1A7). The experiment in a line: Rat pregnane X receptor (rPXR) activation by small molecules, qHTS assay (AID 1346983). Also: nearly all actives have a fitted effect of over 20% in size. The conditions noted are these: rPXR luciferase reporter cells, One-Glo luminescence, 24 h; stronger effect = higher value. In a few lines: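 Luminescent readout (One-Glo luciferase, 30 min room temperature) followed 24 hr compound treatment at 37 C of rPXR cells plated 2,000 per well and preincubated 5hr; qHTS format with compounds delivered in DMSO.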

In assay [17] the target is Nuclear receptor subfamily 1 group I member 2 (Homo sapiens) (UniProt O75469). Briefly: Human pregnane X receptor (PXR) activation by small molecules, qHTS assay (AID 1346985). Also: nearly all actives have a fitted effect of over 40% in size. Put shortly: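 DPX-2 cells (HepG2 co-transfected with a PXR response element and a CYP3A4-promoter luciferase construct) were seeded at 2,000 per well, rested 5 hr at 37C, then exposed to DMSO-dissolved compounds for 24 hr. Activation was read as luciferase luminescence.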

The target in assay [18] is Cytochrome P450 2D6 (Homo sapiens) (UniProt P10635). Briefly: Cytochrome P450 Family 2 Subfamily D Member 6 (CYP2D6) small molecule antagonists: luciferase reporter qHTS assay (AID 1671196). Put shortly:
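Luminescence (RLU), read 20 min after detection reagent, indicated CYP2D6 conversion of proluciferin to luciferin during a 1 h NADPH-dependent reaction at room temperature.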

Molecules are shown by their SMILES. Values without a mark were called inactive. Results filed as inconclusive are left out. Active and inactive are the calls of the source. Unless noted, calls follow the shape of the dose curve; as a rule, active = well fitted curve in the direction sought with a large enough effect in the repeat runs; inconclusive = weak or mixed curves; inactive = no such curve, though single readings can be large; an effect the other way counts as inactive or inconclusive.
% is scaled to controls: 0 for no effect and ±100 for the full control effect.

Sequence of Acetylcholinesterase (Homo sapiens) (P22303 whole entry, looked up): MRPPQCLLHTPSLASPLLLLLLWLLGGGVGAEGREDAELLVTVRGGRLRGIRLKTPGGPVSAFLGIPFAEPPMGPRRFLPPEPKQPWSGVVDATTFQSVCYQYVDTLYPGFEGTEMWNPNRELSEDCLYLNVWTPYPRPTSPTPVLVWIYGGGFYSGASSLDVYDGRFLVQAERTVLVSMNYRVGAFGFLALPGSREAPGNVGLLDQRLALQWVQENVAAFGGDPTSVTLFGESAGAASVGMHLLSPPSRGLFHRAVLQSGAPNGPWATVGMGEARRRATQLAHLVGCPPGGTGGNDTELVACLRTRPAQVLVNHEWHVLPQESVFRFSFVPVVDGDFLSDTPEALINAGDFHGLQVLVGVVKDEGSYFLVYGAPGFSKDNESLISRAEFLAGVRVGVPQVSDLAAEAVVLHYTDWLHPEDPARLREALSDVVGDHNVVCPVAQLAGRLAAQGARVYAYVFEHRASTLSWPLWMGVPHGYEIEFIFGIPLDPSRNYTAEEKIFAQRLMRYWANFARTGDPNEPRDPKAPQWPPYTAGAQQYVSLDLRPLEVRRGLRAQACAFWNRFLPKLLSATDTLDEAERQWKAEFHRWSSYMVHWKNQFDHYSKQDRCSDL
Sequence of Nuclear receptor subfamily 1 group I member 2 (Homo sapiens) (O75469 whole entry, looked up): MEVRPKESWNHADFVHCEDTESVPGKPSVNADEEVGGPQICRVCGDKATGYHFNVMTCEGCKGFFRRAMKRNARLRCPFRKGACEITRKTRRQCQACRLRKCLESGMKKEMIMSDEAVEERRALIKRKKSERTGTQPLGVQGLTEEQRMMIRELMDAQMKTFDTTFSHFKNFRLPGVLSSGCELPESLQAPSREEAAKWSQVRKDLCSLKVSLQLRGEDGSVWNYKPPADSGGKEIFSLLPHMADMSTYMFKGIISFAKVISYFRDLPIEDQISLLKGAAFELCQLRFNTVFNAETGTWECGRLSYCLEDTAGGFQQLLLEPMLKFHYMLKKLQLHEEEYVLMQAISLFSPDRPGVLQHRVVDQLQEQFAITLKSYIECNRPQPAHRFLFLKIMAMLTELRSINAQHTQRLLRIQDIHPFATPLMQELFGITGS
Sequence of Cytochrome P450 2D6 (Homo sapiens) (P10635 whole entry, looked up): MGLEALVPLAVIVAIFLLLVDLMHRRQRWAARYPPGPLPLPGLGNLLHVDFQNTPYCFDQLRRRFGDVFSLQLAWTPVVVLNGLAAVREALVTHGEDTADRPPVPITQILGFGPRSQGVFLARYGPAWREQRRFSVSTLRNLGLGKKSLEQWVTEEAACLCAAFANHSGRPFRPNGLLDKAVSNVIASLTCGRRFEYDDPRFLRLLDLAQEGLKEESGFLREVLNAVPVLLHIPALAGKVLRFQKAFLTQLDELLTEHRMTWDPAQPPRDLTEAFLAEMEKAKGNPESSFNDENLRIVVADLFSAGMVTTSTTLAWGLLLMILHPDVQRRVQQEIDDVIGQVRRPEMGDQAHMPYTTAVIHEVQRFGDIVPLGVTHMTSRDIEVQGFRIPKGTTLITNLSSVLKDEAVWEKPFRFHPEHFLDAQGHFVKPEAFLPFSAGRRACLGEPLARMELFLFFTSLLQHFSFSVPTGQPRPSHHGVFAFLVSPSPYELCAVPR
Sequence of Voltage-gated inwardly rectifying potassium channel KCNH2 (Homo sapiens) (Q12809 whole entry, looked up): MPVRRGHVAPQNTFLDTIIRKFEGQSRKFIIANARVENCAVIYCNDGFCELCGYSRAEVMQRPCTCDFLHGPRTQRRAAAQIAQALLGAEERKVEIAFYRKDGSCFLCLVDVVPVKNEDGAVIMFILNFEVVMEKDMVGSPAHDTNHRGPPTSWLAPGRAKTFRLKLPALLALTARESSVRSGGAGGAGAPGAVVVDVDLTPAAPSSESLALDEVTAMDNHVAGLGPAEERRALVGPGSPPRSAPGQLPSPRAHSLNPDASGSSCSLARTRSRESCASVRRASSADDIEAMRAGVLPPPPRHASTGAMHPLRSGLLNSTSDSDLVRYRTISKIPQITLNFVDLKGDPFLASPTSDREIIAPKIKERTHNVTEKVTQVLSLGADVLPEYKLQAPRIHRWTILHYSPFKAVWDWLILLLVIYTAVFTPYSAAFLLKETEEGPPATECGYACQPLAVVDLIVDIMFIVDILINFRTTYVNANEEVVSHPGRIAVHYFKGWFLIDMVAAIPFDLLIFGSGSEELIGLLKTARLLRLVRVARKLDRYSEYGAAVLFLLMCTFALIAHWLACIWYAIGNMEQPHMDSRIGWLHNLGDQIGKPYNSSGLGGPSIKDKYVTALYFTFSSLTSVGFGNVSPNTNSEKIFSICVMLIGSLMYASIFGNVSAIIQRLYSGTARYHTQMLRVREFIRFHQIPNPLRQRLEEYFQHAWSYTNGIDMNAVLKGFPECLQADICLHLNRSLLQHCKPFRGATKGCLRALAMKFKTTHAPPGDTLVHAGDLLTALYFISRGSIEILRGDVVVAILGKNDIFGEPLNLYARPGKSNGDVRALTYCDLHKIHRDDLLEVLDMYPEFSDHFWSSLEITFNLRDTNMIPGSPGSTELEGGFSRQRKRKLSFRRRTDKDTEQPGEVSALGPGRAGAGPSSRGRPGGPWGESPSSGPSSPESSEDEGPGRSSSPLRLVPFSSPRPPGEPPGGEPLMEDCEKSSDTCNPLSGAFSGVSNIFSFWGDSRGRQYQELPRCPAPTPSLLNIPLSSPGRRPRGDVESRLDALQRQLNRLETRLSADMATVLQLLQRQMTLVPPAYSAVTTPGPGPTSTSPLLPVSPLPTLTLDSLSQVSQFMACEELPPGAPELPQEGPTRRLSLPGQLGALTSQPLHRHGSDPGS
Sequence of Cytochrome P450 1A2 (Homo sapiens) (P05177 whole entry, looked up): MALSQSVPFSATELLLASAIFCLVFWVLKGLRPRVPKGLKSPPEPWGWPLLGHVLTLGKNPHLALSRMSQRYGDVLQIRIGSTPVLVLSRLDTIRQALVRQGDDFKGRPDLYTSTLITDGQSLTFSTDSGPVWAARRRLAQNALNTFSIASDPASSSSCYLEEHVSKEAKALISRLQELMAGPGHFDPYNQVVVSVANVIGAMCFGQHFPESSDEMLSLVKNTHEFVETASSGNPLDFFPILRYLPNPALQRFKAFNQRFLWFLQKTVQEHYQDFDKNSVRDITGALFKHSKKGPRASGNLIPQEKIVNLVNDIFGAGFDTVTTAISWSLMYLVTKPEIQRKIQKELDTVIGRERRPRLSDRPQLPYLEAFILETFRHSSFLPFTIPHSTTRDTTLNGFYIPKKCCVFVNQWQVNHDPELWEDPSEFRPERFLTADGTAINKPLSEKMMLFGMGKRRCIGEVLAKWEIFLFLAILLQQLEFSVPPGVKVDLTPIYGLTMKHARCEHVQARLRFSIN
Sequence of Cytochrome P450 2C19 (Homo sapiens) (P33261 whole entry, looked up): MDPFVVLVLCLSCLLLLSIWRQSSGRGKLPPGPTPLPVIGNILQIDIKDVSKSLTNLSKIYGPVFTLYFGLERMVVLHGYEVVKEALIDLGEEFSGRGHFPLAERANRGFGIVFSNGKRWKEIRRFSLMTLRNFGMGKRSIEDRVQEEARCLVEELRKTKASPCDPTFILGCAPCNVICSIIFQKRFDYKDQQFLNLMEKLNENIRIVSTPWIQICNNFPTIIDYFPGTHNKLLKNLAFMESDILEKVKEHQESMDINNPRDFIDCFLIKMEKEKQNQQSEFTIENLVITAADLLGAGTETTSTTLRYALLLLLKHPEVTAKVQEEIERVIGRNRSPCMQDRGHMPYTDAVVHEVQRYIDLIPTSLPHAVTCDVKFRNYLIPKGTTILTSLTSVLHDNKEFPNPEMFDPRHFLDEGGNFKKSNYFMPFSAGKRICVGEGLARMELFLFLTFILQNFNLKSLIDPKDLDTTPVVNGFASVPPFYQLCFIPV
Sequence of Cytochrome P450 2C9 (Homo sapiens) (P11712 whole entry, looked up): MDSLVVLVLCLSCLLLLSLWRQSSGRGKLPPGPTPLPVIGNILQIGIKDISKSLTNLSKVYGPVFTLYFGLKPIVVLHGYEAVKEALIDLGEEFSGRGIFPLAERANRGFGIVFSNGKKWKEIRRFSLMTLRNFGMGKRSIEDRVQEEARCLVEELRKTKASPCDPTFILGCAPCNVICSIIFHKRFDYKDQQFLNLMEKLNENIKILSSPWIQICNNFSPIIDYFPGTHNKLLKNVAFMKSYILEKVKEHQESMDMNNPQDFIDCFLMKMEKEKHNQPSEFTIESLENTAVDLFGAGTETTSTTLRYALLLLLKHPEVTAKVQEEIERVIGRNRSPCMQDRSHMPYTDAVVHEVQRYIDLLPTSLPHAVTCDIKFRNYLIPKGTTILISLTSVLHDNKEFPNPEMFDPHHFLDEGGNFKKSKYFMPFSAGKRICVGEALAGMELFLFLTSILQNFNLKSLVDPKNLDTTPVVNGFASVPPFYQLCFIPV
Sequence of Cytochrome P450 3A4 (Homo sapiens) (P08684 whole entry, looked up): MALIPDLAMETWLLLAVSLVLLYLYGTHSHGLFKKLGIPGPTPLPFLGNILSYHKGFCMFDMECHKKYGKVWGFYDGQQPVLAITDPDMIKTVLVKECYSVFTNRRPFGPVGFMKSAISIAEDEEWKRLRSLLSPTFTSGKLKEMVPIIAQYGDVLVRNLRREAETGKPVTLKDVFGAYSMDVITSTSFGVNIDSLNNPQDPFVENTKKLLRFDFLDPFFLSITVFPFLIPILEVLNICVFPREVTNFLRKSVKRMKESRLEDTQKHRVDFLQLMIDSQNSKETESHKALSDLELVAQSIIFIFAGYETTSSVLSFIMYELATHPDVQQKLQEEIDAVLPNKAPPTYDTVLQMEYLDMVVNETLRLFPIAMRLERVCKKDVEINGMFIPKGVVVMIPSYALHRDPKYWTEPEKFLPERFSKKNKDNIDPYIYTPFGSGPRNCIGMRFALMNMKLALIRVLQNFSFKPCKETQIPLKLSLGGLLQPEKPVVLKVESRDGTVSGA

As for `O=C1CCCCC1Cl` (configuration not stated), the Potency entry in assay [1], in [3], in [4], in assay [5], in assay [6] and in assay [7] was “inactive” in each case. Also, the Potency entry in assay [8], in assay [9], in [11], in assay [13] and in assay [14] was “inactive” throughout. Besides, the call in assay [2] was inactive. The Potency in assay [10] was 40.4 µM (active); in assay [12], 36 µM (active).

In the case of `CCCC(C)(COC(N)=O)COC(N)=O`, the Potency entry in assay [1], in [3], in assay [4], in [17], in assay [6] and in assay [7] was “inactive” throughout. Further, the Potency entry in [8], in assay [9], in assay [18], in [12] and in assay [13] was “inactive” throughout. The compound was classed as inactive in [2] and in assay [15]. In addition, the Potency was 51.5 µM (active) in assay [5] and 33.7 µM (active) in assay [10]. In assay [16], the max activation is -1.03%.

As to `C=CCC1(C(C)CC)C(=O)NC(=O)NC1=O` (configuration not stated), the Potency result in [1], in [4], in assay [5], in [6], in assay [7] and in [9] was “inactive” in each case. For the same compound, the Potency result in [18] and in assay [13] was “inactive” each time. For the same compound, in assay [12], the Potency is 21.9 µM (active).

Consider `CCCOc1nn(C(=O)NS(=O)(=O)c2ccccc2C(=O)OC)c(=O)n1C`, for which the Potency result in [1], in assay [3], in [4], in [5], in assay [6] and in assay [7] was “inactive” each time. The Potency entry in assay [8], in assay [9], in [18], in assay [10], in [12] and in assay [13] was “inactive” throughout. The Potency result in [14] was “inactive”. For the same compound, the call in assay [2] and in assay [15] was inactive.

On to `ClCOCCl`, for which the Potency result in assay [1], in [3], in assay [4], in assay [6], in assay [7] and in [8] was “inactive” throughout. Also, the Potency entry in assay [9], in assay [18], in [10], in assay [11], in assay [13] and in [14] was “inactive” throughout. Further, the compound was called inactive in [2] and in assay [15].

For the compound `O=P(O)(O)CN(CP(=O)(O)O)CP(=O)(O)O`, the Potency entry in assay [1], in [4], in assay [5], in assay [6], in assay [8] and in assay [9] was “inactive” each time. Also, the Potency entry in [10], in assay [11], in [12], in [13] and in [14] was “inactive” in each case. In addition, the result in [2] and in assay [15] was inactive.

With `CC(=O)OCC1=C(C(=O)O)N2C(=O)[C@@H](N)[C@H]2SC1`, the activity change, negative = cytotoxicity was 0.727% [at 19 µM] in [1], 0.401% [at 19 µM] in [3] and -1.33% [at 19 µM] in [4]. Moreover, in assay [2], the caspase activation was 0.281% [at 19 µM]. Further, the caspase-3/7 activation in assay [15] was 0.439% [at 19 µM]. Further, the activation in assay [5] was -3.67% [at 19 µM]. The max activation in assay [16] is 4.87%. Further, the Potency result in [17] is “inactive”. For the same compound, the activity, negative = inhibition in [6] is 1.78% [at 23.6 µM]. In addition, the activity change, negative = inhibition in [7] was -2.73% [at 23.6 µM]; in [8], -12.7% [at 23.8 µM]; in [9] it was -11.4% [at 23.6 µM]; in assay [13], 0.177% [at 15.8 µM]; in [14], -8.01% [at 23.6 µM]. Also, the Potency was 15.1 µM (active) in [10] and 12 µM (active) in assay [12].
